# Data from the supplement of paper PMC6555819.
# Experiments:
# Assay in all cases: PBM binding z-score (relative to random genomic background probes); higher = stronger binding; sequences stand for … in GC…GCGATTGACAGCGTAGAATGAAGG
# [1] = test system: RARb homodimer (NR concentration 270 nM)
# Procedure, shortened: (§1)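 Antibodies against each partner of ligand-free nuclear receptor dimers (one per run) detected binding on custom Agilent 4×180K protein-binding microarrays after 1 h incubation. The double-stranded probes had 34-nt variable regions carrying direct-repeat seeds, single-nucleotide variants, half-site ablations and random human genomic background sequences. Binding z-scores, from regression-normalized fluorescence, use the random background probes as reference.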
# [2] = test system: RARg:RXRa (NR concentration 270 nM, RXRa partner concentration 90 nM)
# Procedure, shortened: as §1
# [3] = test system: RARg homodimer (NR concentration 270 nM)
# Procedure, shortened: as §1
# [4] = test system: RXRa DBDmut IVT, anti-RXR (DBD mutation: RXRa K156A/R161A, NR concentration 90 nM)
# Procedure, shortened: as §1
# [5] = test system: RXRa homodimer (NR concentration 180 nM)
# Procedure, shortened: as §1
# [6] = test system: THRa:RXRa (NR concentration 90 nM, RXRa partner concentration 90 nM)
# Procedure, shortened: as §1
# [7] = test system: THRa homodimer (NR concentration 90 nM)
# Procedure, shortened: as §1
# [8] = test system: VDR homodimer (NR concentration 270 nM)
# Procedure, shortened: as §1
Sequence,PBM binding z-score [1],PBM binding z-score [2],PBM binding z-score [3],PBM binding z-score [4],PBM binding z-score [5],PBM binding z-score [6],PBM binding z-score [7],PBM binding z-score [8]
GCGACTAGGGCAAAGCAGGTTACCATAAGGTTGG,0.924,0.573,1.01,-0.427,0.44,2.98,0.052,-0.405
ATCGAAAGGTCGACGAGGTGGGTATACACCGTTT,2.71,4.03,3.85,0.746,4.17,2.51,-0.214,0.638
GCGACTGGGGCATAAGCAGGTTACCATAACTTAA,0.55,0.617,0.393,0.0117,0.39,0.914,-0.368,-0.246
CGTACTGGGCCACGAAAGGTCATTGATTCAGTGA,4.58,4.97,4.48,0.97,5.18,3.83,1.09,2.78
CCAACTGGGCCATCAGGTCATTGATATCAACGTT,2.79,2,2.2,0.763,1.46,3.19,3.32,2.04
TATACACGGTCAAAGGCCAGAGTACGAATGTCGA,2.33,2.53,2.87,0.0328,1.45,0.581,-0.253,0.761
AGAATAAGGTTACCAAAGATCAGGGAAACGCTTG,1.1,2.06,2,0.391,2.36,2.69,0.914,0.232
GATACAGGGTCAGCTAGAGGCCGGAGTATGGAAA,3.18,5.66,4.38,1.07,4.04,2.7,0.265,0.333
TCAGCCAGGTGAAGGTAACTCAGGTACGCAGTCG,0.236,0.119,-0.0268,0.397,0.607,1.8,0.391,-0.347
CATACAGGGTCAGCTAGGTCAGAGTAGGGACGGC,4.28,5.09,5.08,1.93,4.95,4.07,2.33,2.85
GCTAGTTGGTCAATAAAAGGTCACACACCGGTCG,5.51,6.07,5.18,0.854,5.51,3.66,1.83,2.11
CCTATTAGTTGAACATAAGGGCAACCGAAGCTCG,1.97,1.48,1.14,0.521,0.64,2.06,1.04,0.571
GCTGGTAGATCAAGGTTAAGAAAGACTAAGCTAA,0.171,0.216,0.368,-0.116,0.692,1.36,-0.209,-0.133
GCTATTAGTTGAAAGTGCAACCGAATGATTCTCG,0.667,0.42,0.38,1.14,0.575,0.147,-0.293,0.388
TATACAGGGTCAAAGGCGAGAGTACGAATGTCGA,3.17,5.39,5.04,2.92,6.67,3.42,0.888,3.09
TCATATAGGTAAATGCTAGGTGAAAATCCGATCT,0.208,0.578,0.633,1.54,0.795,1.24,0.427,0.374
ACAGACAAGTGATGAAGGTAACTCAGGCTATCAT,0.0016,-0.0454,0.277,-0.483,0.153,0.639,-0.0791,-0.536
CCTCGGAAGACAGAAGGTCAGAGCTGTCCGCTTT,3.01,2.34,2.32,0.101,1.83,1.56,-0.133,0.00286
CGTCCAAGGTCATAGGCGGTCAGTGAAGACAGAT,4.09,6.05,6.4,3.89,5.94,4.35,2.21,3.22

Sequence,PBM binding z-score [1],PBM binding z-score [2],PBM binding z-score [3],PBM binding z-score [4],PBM binding z-score [5],PBM binding z-score [6],PBM binding z-score [7],PBM binding z-score [8]
AGAATGAGGTTATTACGATCAGGGAATTGCGGTC,1.07,1.35,1.1,2.37,2.06,2.44,0.982,1.6
TCATATAGGTAAATGCTAGCTGAAAGTCCGATCT,-0.406,0.14,0.178,1.68,0.565,-0.388,-0.402,0.142
ACTATTAGTTGAGACGAGGGCAACGGATAGGTTG,0.993,0.638,0.908,0.374,0.585,2.53,0.137,0.875
AGTCAAAGTTCAGGACTAGGTAACGTAAAGCACG,2.93,4.32,4.99,2.87,2.92,2.51,0.371,1.94
CCTACAGGGCCAAAAAGGTCATTGATGCCGATAA,4.52,4.75,4.56,1.26,5.08,3.21,0.419,3.43
TCTAGTTGGTCAAAGGTCACAAACTCGAAATGCG,4.92,6.76,6.07,1.79,7.88,3.84,1.73,2.43
TAGCCTAGGTCATGGGCAAGTATACCACGCGAAC,3.17,4.22,4.58,0.0807,3.44,3.34,1.26,0.341
ATATGTAGGTTAGCTGCGGTCATTCAGACTAGGC,2.02,1.43,1.83,0.343,0.968,4.05,0.202,0.904
GCAGACGGGTGAAACGCAGGTAACTCAGGGTGGC,-0.28,0.482,-0.283,-1.07,0.49,1.3,-0.706,-0.68
AGAATGAGGTTATACGTAGAGCAGGGAAGAAAGT,0.854,1.69,0.941,1.58,2.1,2.19,0.488,0.731
GCTTACTGGTCAAAGGTTATAGCATGAATAGAAT,1.78,3.91,1.68,0.714,4.35,1.87,-0.137,0.435
ACTAGCAGGGCAAGTTTGGGTCACTCAAACAAAG,2.59,3.35,2.64,0.437,1.38,3.17,1.08,0.258
ACTAGCAGTCCAAGTTTGGGTCACTCAAACAAAG,1.97,0.986,0.834,0.395,0.691,2.16,1.07,0.0671
ACAGACAGGTGATGGAGGTAACTCAGGCTATCAT,0.431,0.0912,0.339,-0.505,0.156,1.05,0.503,-0.164
TCGAGTAGGTTAGGTGCATTCAGAATGGCGTCGA,0.197,-0.25,-0.0841,1.04,0.1,-0.142,-0.111,1.47
GCTAGTTGGTCAGTAAAAGGCCACACACCGGTCG,1.83,0.944,0.676,-0.169,0.227,0.0278,-0.175,-0.584
ATATGTAGGTTACATCCGGGTCATTGAGGCTATG,3,3.72,2.07,1.25,3.12,3.92,2.69,2.7
ACTTACGGGTCAACGTGGTTATAGCACGCGTATA,3.03,5.25,5.16,2.08,6.28,2.64,0.124,1.18
